# Assay outcomes (PubChem)
# Sampled rows, rich in hits. Any-hit rate of the full collection: about 2.5%.
# HSF-1 act: increases HSF-1 driven luciferase reporter signal; NIH3T3-HGL HSF-1 luciferase reporter, MG132, 8 h; 100% = twice DMSO control signal; activation, % at 9 µM; actives 1.7% (n = 300,000);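 active = mean replicate activation of at least 50% with a set share of replicates each reaching 50%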;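 also: 0% = median of the neutral control wells and 100% = twice that signal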
# aDG glyco up: alpha-DG glycosylation activation; Pro5-aDG cells, alpha-DG glycosylation AlphaScreen (IIH6); 0% Pro5, 100% B10-LARGE cell signal; activation, % at 10 µM; actives 0.22% (n = 360,000); AID 624168;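 active = activation of at least 8% versus controls, or a plate z-score of at least 8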;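 also: Pro5 are CHO cells carrying HIG-tagged alpha-DG that lacks glycosylation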
# Dyrk1A ADPGlo: inhibitors of rat Dyrk1A kinase; Q63470; ADP-Glo luminescence, NFATc1 peptide; inhibition, % at 12.5 µM; actives 0.43% (n = 310,000); AID 504441; in the data active = inhibition above about 50%;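 also: plate controls were vehicle with enzyme for no effect and no enzyme for full effect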
# NPR1 activator: GC-A (human) enzyme activation; actives 0.14% (n = 370,000); activation, % at 10 µM; AID 1671463; P16066; HEK293 GC-A cells, cGMP TR-FRET, EC30 ANP; 0% at EC30 ANP, 100% saturating ANP; in the data active = activation above about 40%
# NPR2 activator: GC-B (human) receptor activation; activation, % at 10 µM; actives 0.11% (n = 370,000); HEK293-GC-B cells, CNP EC30, cGMP TR-FRET; 0% at EC30 CNP, 100% saturating CNP; AID 1920062;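 active = activation at 10 µM reaching about 35% in either raw or pattern-adjusted values, limit read from the data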
# Target sequence (P20594 whole entry, looked up): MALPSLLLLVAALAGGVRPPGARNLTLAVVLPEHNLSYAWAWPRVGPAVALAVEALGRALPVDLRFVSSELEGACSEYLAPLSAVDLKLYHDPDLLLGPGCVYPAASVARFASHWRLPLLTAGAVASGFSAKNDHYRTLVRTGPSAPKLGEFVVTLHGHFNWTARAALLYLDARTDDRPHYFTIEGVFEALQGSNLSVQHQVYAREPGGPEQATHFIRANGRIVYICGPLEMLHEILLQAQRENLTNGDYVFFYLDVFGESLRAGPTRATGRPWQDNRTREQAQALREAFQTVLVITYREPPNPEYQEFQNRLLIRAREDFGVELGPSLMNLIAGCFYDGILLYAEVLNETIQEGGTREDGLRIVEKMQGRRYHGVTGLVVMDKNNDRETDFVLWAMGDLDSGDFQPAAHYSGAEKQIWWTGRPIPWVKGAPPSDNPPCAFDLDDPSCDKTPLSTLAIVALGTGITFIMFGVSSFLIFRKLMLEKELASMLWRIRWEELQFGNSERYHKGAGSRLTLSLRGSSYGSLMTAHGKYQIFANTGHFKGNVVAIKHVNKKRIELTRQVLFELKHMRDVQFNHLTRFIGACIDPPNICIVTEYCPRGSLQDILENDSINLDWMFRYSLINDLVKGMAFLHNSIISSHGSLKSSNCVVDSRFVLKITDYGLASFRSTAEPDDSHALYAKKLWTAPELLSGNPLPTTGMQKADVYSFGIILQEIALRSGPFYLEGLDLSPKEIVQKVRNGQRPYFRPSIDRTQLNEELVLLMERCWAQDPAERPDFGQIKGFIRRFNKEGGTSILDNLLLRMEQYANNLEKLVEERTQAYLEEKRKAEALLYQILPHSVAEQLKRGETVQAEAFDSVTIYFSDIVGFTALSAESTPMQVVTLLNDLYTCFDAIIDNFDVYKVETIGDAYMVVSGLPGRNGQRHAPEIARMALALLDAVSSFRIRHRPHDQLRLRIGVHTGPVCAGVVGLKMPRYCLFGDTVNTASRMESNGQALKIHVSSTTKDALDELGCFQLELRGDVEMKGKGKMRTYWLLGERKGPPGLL
# HSF1 inh: HSF1 inhibition. NIH3T3-HGL HSE-luciferase, MG132-induced, luminescence 8 h; hits give low values. activity change, negative = inhibition, % at 7.5 µM (by protocol). actives 0.77% (n = 300,000). AID 2098;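 active = more than half of replicate wells show activity change below -50%, luminescence cut by over half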;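 also: luciferase reports HSF-1 transcriptional activity via heat shock element; 0% = median of DMSO wells and -100% = zero luminescence signal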
# An asterisk follows results filed as active; / = not tested or not shown.
SMILES,HSF-1 act,aDG glyco up,Dyrk1A ADPGlo,NPR1 activator,NPR2 activator,HSF1 inh
Cc1cccc(C)c1NC(=O)COC(=O)c1cccc2c1C(=O)c1ccccc1C2=O,82*,0,0,9,1,30
O=C(N/N=C/c1ccc2c(c1)OCO2)c1ccc2c(c1)OCO2,6,0,-2,0,-2,2
S=C(c1ccc(-c2ccc(Cl)cc2Cl)o1)N1CCCC1,46,0,/,8,30,39
C=C1C(=O)OC2C1CCC(C)=C1C(=O)C3OC3(C)C12 (stereo unspecified),/,0,4,9,1,/
CN1CCN(C(=S)c2ccc(-c3cc(Cl)ccc3Cl)o2)CC1,16,0,/,4,50*,12
Clc1ccc(-c2ccc(CNCC3CCCO3)o2)cc1 (stereo unspecified),79*,0,/,-2,-4,62
O=C(N/N=C/C(Br)=C/c1ccccc1)NC1CCCCC1,58*,0,-7,4,6,46
CC(C)(C)OC(=O)N[C@@H](Cc1ccccc1)c1nnc(S(=O)(=O)Cc2cccc(F)c2)o1,24,/,/,/,/,12
O=C(O)c1cccc(NC(=O)c2ccccc2)c1,/,0,4,-3,2,/
CC(=O)Nc1cccc(-c2nc3ccccc3o2)c1,73*,0,0,5,0,22
CC1Cc2ccccc2N1C(=O)CSc1nc2ccccc2s1 (stereo unspecified),56*,0,-2,-5,-1,19
CC(=O)Cn1ncc(Br)c(Br)c1=O,-94,-1,3,8,1,-94*
O=C(N/N=C/c1ccc([N+](=O)[O-])o1)c1cc2ccccc2o1,19,3.6*,-4,1,-8,9
COC(=O)c1ccc(NC(=O)c2nc(S(=O)(=O)Cc3cccc(C)c3)ncc2Cl)cc1,-88,0,-4,9,3,-86*
Cc1c(C(=O)Nc2ccc(Nc3ccccc3)cc2)cccc1[N+](=O)[O-],14,0,10,-3,0,5
Cc1ccc2[nH]c(O)c(N=Nc3ccccc3C)c2c1,-71,0,2,-5,-2,-63*
Cc1ccc(NC(=O)C2CCCN2S(=O)(=O)c2cccnc2)c(C)c1 (stereo unspecified),/,/,/,5,-6,/
Cc1cc(C)cc(NC(=O)N2CCN(Cc3ccc4c(c3)OCO4)CC2)c1,-63,0,/,2,-10,-58*
C=CCn1c(COc2ccc(OC)cc2)nc2ccccc21,43,0,/,-11,-4,33
Cc1c(C(=O)c2ccc(Cl)c(Cl)c2)cnc2cc3c(cc12)OCO3,-5,0,0,17,29,-13
CCN(CC)S(=O)(=O)c1cccc(-c2nnc(SCc3nc4ccccc4s3)o2)c1,62*,0,9,2,-1,40
C=CCOC(=O)/C(=C/c1cccc2ccccc12)NC(=O)c1ccccc1,72*,0,5,-8,1,54
COC(=O)c1ccc2c(=O)n(CC3CCCO3)c(SCC(=O)Nc3ccccc3OC)nc2c1 (stereo unspecified),55*,0,6,8,15,28
CCOC(=O)c1cc(C)sc1NC(=O)CCC(=O)O,/,0,2,0,-3,/
CCOc1ccc(NC(=O)CN(C)C(=O)CC2CC3CCC2C3)cc1OCC (stereo unspecified),2,0,-4,-1,-6,3
O=C1NC(Cc2ccccc2)c2nc3cc(F)c(F)cc3c(=O)n2-c2cc3ccccc3cc21 (stereo unspecified),/,4,/,-6,-2,/
C#CCn1c(=NC(=O)c2ccc(S(=O)(=O)N3CCCc4ccccc43)cc2)sc2cc(S(N)(=O)=O)ccc21,53*,1,-1,-1,-1,6
COc1ccc(C(C)N2CC34C=CC(O3)C(C(=O)O)C4C2=O)cc1 (stereo unspecified),-69,0,1,-2,14,-64*
NCCCC[C@H]1CNC(=O)C(=O)N1CC1CCCCC1,-19,0,7,-1,-2,-8
